# Assay results from PubChem BioAssay (NCI).
# About 79,000 compounds went through this panel and 15% of them were active in at least one assay; those are over-represented in the sample as a whole. A number with no mark means an inactive call. The source made the active and inactive calls. Cut-off read from the data, not from the text of the source: active = growth inhibition above about 70%; inactive = the rest.
# Test: NCI Yeast Anticancer Drug Screen. Data for the bub3 strain (AID 167)
# Conditions: S. cerevisiae bub3 mutant strain, at 50.0 µM, stronger effect = higher value
# In short: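 Inhibition values come from growth of compound-treated mutant yeast normalised to vehicle-treated controls.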
row,Compound,growth inhibition
1,CC12CCC(=O)C=C1CCC1C2CCC2(C)C(O[Si](C)(C)OC3CCC4C5CCC6=CC(=O)CCC6(C)C5CCC34C)CCC12 (stereo not given),97.1% (active)
2,CC1=C[C@H]2O[C@H]3C[C@H]4OC(=O)/C=C\C=C\C(=O)OCC[C@@H](C)[C@H](O)C(=O)OC[C@@]2(CC1)[C@@]4(C)[C@]31CO1,92% (active)
3,CCCCCCCC[As](C)(=O)O,-12.1%
4,OC1C2[C@@H](O)CCCN2C[C@@H](O)[C@H]1O (stereo not given in full),4.95%
5,COC1(O[C@H]2CC[C@H]3[C@@H]4CCC5=CC(=O)CC[C@]5(C)[C@H]4CC[C@]23C)CCCCC1,99.1% (active)
6,O=[N+]([O-])c1ccc(CS(=O)(=O)C(Cl)(Cl)Cl)o1,90.3% (active)
7,CC([CH2][Hg][Cl])c1ccccc1 (stereo not given),99.6% (active)
8,CC(C)CC[CH2][Pb]([CH2]CCC(C)C)([CH2]CCC(C)C)[O]C(=O)C(Cl)(Cl)Cl,99% (active)
9,COC1OC(OC)[CH]([Hg][Cl])C1OC (stereo not given),99.2% (active)
10,S=C=[N][Sn]([N]=C=S)([c]1ccccc1)[c]1ccccc1.c1ccc2nc(-c3ccc4ccccc4n3)ccc2c1,90% (active)
11,CSCCC([NH-])C(=O)O.CSCCC([NH-])C(=O)O.[Zn+2] (stereo not given),99% (active)
12,C[PH+](C)C.C[PH+](C)C.[Au],89.5% (active)
13,O=C(O)C(Br)C(Br)C(=O)O.[Ag] (stereo not given),98.8% (active)
14,CCC1CN1P(=O)(Oc1ccccc1)N1CC1CC (stereo not given),57.5%
15,CCCCCc1cc(O)c(CCCC)c(O)c1,99.2% (active)
16,N#CC(Cl)(Cl)CCl,0.15%
17,O=C(Cc1c2ccccc2cc2c1ccc1ccccc12)N(CCCl)CCCl,98.3% (active)
18,CC[C@@]1(O)C(=O)OCc2c1cc1n(c2=O)Cc2cc3c(OC)cccc3nc2-1,70.8% (active)
19,CCOC(=O)NP(=O)(NNc1ccccc1)NNc1ccccc1,98.8% (active)
20,C=C1C(=O)O[C@@H]2C[C@@H](C)[C@@H]3C=CC(=O)[C@@]3(C)[C@@H](O)[C@H]12,22.9%

row,Compound,growth inhibition
1,O=C(O)C(F)(F)F.[Ag],98.5% (active)
2,O=C(CBr)Nc1ccccc1,97.1% (active)
3,C1=C[N-]c2c3c(ccc2=C1)=CC=C[N-]3.C1=C[N-]c2c3c(ccc2=C1)=CC=C[N-]3.F[P-](F)(F)(F)(F)F.[Cu+2],99.2% (active)
4,O=[N+]([O-])/C=C/c1ccccc1Cl,91% (active)
5,CCOP(=S)(OCC)SSSP(=S)(OCC)OCC,70% (active)
6,CCOC(=O)c1ccc(N=Cc2ccc(N(CCCl)CCCl)cc2C)cc1,17.2%
7,COc1ccc2c(c1)CCC(N1CCCC(=O)C1)C2 (stereo not given),89.1% (active)
8,CCCCCCC(=O)[O][Hg][c]1ccccc1,99.4% (active)
9,CCC[CH2][Sn]1([CH2]CCC)[O]C(=O)c2cccnc2[S]1,83.5% (active)
10,C[AsH](C)CC[AsH](C)C.C[AsH](C)CC[AsH](C)C.C[AsH](C)CC[AsH](C)C.[Ni],96.5% (active)
11,O=c1[nH]c2ccccc2n1C1CCN(CCCC(c2ccc(F)cc2)c2ccc(F)cc2)CC1,72.9% (active)
12,O=[C-]c1ccccc1[C-]=O.[Pd+2].c1ccc([PH+](c2ccccc2)c2ccccc2)cc1.c1ccc([PH+](c2ccccc2)c2ccccc2)cc1,14.7%
13,c1ccc(C(c2ccccc2)c2cccnc2)cc1,91.7% (active)
14,C#CC[As+](c1ccccc1)(c1ccccc1)c1ccccc1,91.2% (active)
15,CC[CH2][Pb]([CH2]CC)([CH2]CC)[O]C(C)=O,90.6% (active)
16,CC[PH+](CC)CC.[Cl][Au],89.8% (active)
17,CN(C)[PH+](N(C)C)N(C)C.CN(C)[PH+](N(C)C)N(C)C.[C-]#[O+].[C-]#[O+].[C-]#[O+].[C-]#[O+].[C-]#[O+].[C-]#[O+].[Co].[Co].[Hg],99.5% (active)
18,CC1=C(N2CC2)C(=O)c2nc3n(c2C1=O)CCC3OC(=O)CCl (stereo not given),6%
19,[N-]=[N+]=Nc1c([N+](=O)[O-])c(=O)n2c3c(cccc13)CCC2,90.5% (active)
20,CCC[CH2][Sn]1([CH2]CCC)[O]CC(CN2CCCCC2)[O]1 (stereo not given),88% (active)

# Test: NCI Yeast Anticancer Drug Screen. Data for the mlh1 rad18 strain (AID 175)
# Conditions: S. cerevisiae mlh1 rad18 strain growth inhibition; at 5.0 µM (retest, dose inferred, filed as 0.5); stronger effect = higher value
# In short: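 A repair-deficient yeast strain is exposed to test compound, and growth is scored relative to vehicle-treated controls.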
row,Compound,growth inhibition
1,CC12CCC(=O)C=C1CCC1C2CCC2(C)C(O[Si](C)(C)OC3CCC4C5CCC6=CC(=O)CCC6(C)C5CCC34C)CCC12 (stereo not given),6%
2,CC1=C[C@H]2O[C@H]3C[C@H]4OC(=O)/C=C\C=C\C(=O)OCC[C@@H](C)[C@H](O)C(=O)OC[C@@]2(CC1)[C@@]4(C)[C@]31CO1,98% (active)
3,CCCCCCCC[As](C)(=O)O,-144%
4,OC1C2[C@@H](O)CCCN2C[C@@H](O)[C@H]1O (stereo not given in full),14%
5,COC1(O[C@H]2CC[C@H]3[C@@H]4CCC5=CC(=O)CC[C@]5(C)[C@H]4CC[C@]23C)CCCCC1,-25%
6,O=[N+]([O-])c1ccc(CS(=O)(=O)C(Cl)(Cl)Cl)o1,18%
7,CC([CH2][Hg][Cl])c1ccccc1 (stereo not given),100% (active)
8,CC(C)CC[CH2][Pb]([CH2]CCC(C)C)([CH2]CCC(C)C)[O]C(=O)C(Cl)(Cl)Cl,6%
9,COC1OC(OC)[CH]([Hg][Cl])C1OC (stereo not given),99% (active)
10,S=C=[N][Sn]([N]=C=S)([c]1ccccc1)[c]1ccccc1.c1ccc2nc(-c3ccc4ccccc4n3)ccc2c1,77% (active)
11,CSCCC([NH-])C(=O)O.CSCCC([NH-])C(=O)O.[Zn+2] (stereo not given),4%
12,C[PH+](C)C.C[PH+](C)C.[Au],68%
13,O=C(O)C(Br)C(Br)C(=O)O.[Ag] (stereo not given),99% (active)
14,CCC1CN1P(=O)(Oc1ccccc1)N1CC1CC (stereo not given),-2%
15,CCCCCc1cc(O)c(CCCC)c(O)c1,-92%
16,N#CC(Cl)(Cl)CCl,2%
17,O=C(Cc1c2ccccc2cc2c1ccc1ccccc12)N(CCCl)CCCl,42%
18,CC[C@@]1(O)C(=O)OCc2c1cc1n(c2=O)Cc2cc3c(OC)cccc3nc2-1,86% (active)
19,CCOC(=O)NP(=O)(NNc1ccccc1)NNc1ccccc1,92% (active)
20,C=C1C(=O)O[C@@H]2C[C@@H](C)[C@@H]3C=CC(=O)[C@@]3(C)[C@@H](O)[C@H]12,11%

row,Compound,growth inhibition
1,O=C(O)C(F)(F)F.[Ag],99% (active)
2,O=C(CBr)Nc1ccccc1,48%
3,C1=C[N-]c2c3c(ccc2=C1)=CC=C[N-]3.C1=C[N-]c2c3c(ccc2=C1)=CC=C[N-]3.F[P-](F)(F)(F)(F)F.[Cu+2],53%
4,O=[N+]([O-])/C=C/c1ccccc1Cl,99% (active)
5,CCOP(=S)(OCC)SSSP(=S)(OCC)OCC,4%
6,CCOC(=O)c1ccc(N=Cc2ccc(N(CCCl)CCCl)cc2C)cc1,25%
7,COc1ccc2c(c1)CCC(N1CCCC(=O)C1)C2 (stereo not given),9%
8,CCCCCCC(=O)[O][Hg][c]1ccccc1,100% (active)
9,CCC[CH2][Sn]1([CH2]CCC)[O]C(=O)c2cccnc2[S]1,51%
10,C[AsH](C)CC[AsH](C)C.C[AsH](C)CC[AsH](C)C.C[AsH](C)CC[AsH](C)C.[Ni],56%
11,O=c1[nH]c2ccccc2n1C1CCN(CCCC(c2ccc(F)cc2)c2ccc(F)cc2)CC1,14%
12,O=[C-]c1ccccc1[C-]=O.[Pd+2].c1ccc([PH+](c2ccccc2)c2ccccc2)cc1.c1ccc([PH+](c2ccccc2)c2ccccc2)cc1,14%
13,c1ccc(C(c2ccccc2)c2cccnc2)cc1,54%
14,C#CC[As+](c1ccccc1)(c1ccccc1)c1ccccc1,45%
15,CC[CH2][Pb]([CH2]CC)([CH2]CC)[O]C(C)=O,49%
16,CC[PH+](CC)CC.[Cl][Au],94% (active)
17,CN(C)[PH+](N(C)C)N(C)C.CN(C)[PH+](N(C)C)N(C)C.[C-]#[O+].[C-]#[O+].[C-]#[O+].[C-]#[O+].[C-]#[O+].[C-]#[O+].[Co].[Co].[Hg],5%
18,CC1=C(N2CC2)C(=O)c2nc3n(c2C1=O)CCC3OC(=O)CCl (stereo not given),23%
19,[N-]=[N+]=Nc1c([N+](=O)[O-])c(=O)n2c3c(cccc13)CCC2,40%
20,CCC[CH2][Sn]1([CH2]CCC)[O]CC(CN2CCCCC2)[O]1 (stereo not given),30%
